Measured values reported in article PMC11062922 (Nature Chemical Biology, 2023).
Like-named read-outs stand apart in the source and are kept apart here.

What was measured:
Design in all cases: species or system human, MV4-11 + K-562 + COLO205 + SK-N-BE2 + OVCAR-8
[1] = test system: FLT3; conditions: read-out: apparent Kd, n = 1
[2] = test system: MYLK3; conditions: read-out: apparent Kd, n = 1
[3] = test system: PRKD2; conditions: read-out: apparent Kd, n = 1
[4] = test system: PRKD3; conditions: read-out: apparent Kd, n = 1
[5] = test system: DYRK1A; conditions: read-out: apparent Kd, compound concentrations: 100 nM and 1000 nM (sheet 'Samples'), n = 1
[6] = test system: PLK4; conditions: read-out: apparent Kd, n = 1
[7] = test system: PRKCD; conditions: read-out: apparent Kd, compound concentrations: 100 nM and 1000 nM (sheet 'Samples'), n = 1
[8] = test system: RPS6KA6; conditions: read-out: apparent Kd, n = 1
[9] = test system: CDK7; conditions: read-out: apparent Kd; compound concentrations:100 nM and 1000 nM (sheet 'Samples'); n = 1
[10] = test system: ERCC2; conditions: read-out: apparent Kd; compound concentrations:100 nM and 1000 nM (sheet 'Samples'); n = 1
[11] = test system: FER; conditions: read-out: apparent Kd; compound concentrations:100 nM and 1000 nM (sheet 'Samples'); n = 1
[12] = test system: PRKAA1; conditions: read-out: apparent Kd, n = 1
[13] = test system: PRKCQ; conditions: read-out: apparent Kd, n = 1
[14] = test system: PTK2B; conditions: read-out: apparent Kd, n = 1
[15] = test system: PTK2; conditions: read-out: apparent Kd, n = 1
[16] = test system: TNK2; conditions: read-out: apparent Kd; compound concentrations:100 nM and 1000 nM (sheet 'Samples'); n = 1
[17] = test system: LATS1; conditions: read-out: apparent Kd; compound concentrations: 100 nM and 1000 nM (sheet 'Samples'), CATDS: 9.3348582894500695E-3; n = 1
[18] = test system: MARK4; conditions: read-out: apparent Kd; compound concentrations: 100 nM and 1000 nM (sheet 'Samples'), CATDS: 1.39607166136132E-2; n = 1
[19] = test system: STK10; conditions: read-out: apparent Kd; compound concentrations: 100 nM and 1000 nM (sheet 'Samples'), CATDS: 1.4244346039845699E-2; n = 1
[20] = compound concentrations:100 nM and 1000 nM (sheet 'Samples')

Cc1cccc(Nc2nc(N[C@H]3CCNC3)ncc2C(N)=O)c1.Cl [GSK2197149A]
potency estimated from few doses [1, 20]: 1.07 µM | potency estimated from few doses [2, 20]: 2.04 µM | potency estimated from few doses [3, 20]: 1.17 µM | potency estimated from few doses [4, 20]: 1.89 µM

CCn1c(-c2cccnc2O)nc2cnccc21 [SB-736715]
potency estimated from few doses ([5]; CATDS: 1.19408465116969E-2): 2.22 µM | potency estimated from few doses ([6]; compound concentrations: 100 nM and 1000 nM (sheet 'Samples'), CATDS: 1.6109346407018599E-2): 1.12 µM | potency estimated from few doses ([7]; CATDS: 1.16308056787147E-2): 2.39 µM | potency estimated from few doses ([3]; compound concentrations: 100 nM and 1000 nM (sheet 'Samples'), CATDS: 1.32694977387129E-2): 1.7 µM | potency estimated from few doses ([8]; compound concentrations: 100 nM and 1000 nM (sheet 'Samples'), CATDS: 1.6792269740451799E-2): 1.03 µM

CN(C)CCNC(=O)Nc1ccc(N(C)c2ccnc(Nc3ccc(CS(C)(=O)=O)cc3)n2)cc1.Cl [GW830900A]
potency estimated from few doses [1, 20]: 0.0399 µM

CC(=O)N[C@@H](Cc1ccc(OP(=O)(O)O)cc1)C(=O)N[C@H]1CCC(=O)N2CCC[C@@H](C(=O)NCc3ccc(Cl)cc3)N2C1=O [RO0325308-000]
potency estimated from few doses [9]: 0.0499 µM | potency estimated from few doses [10]: 0.0394 µM | potency estimated from few doses [11]: 0.0595 µM | potency estimated from few doses [6, 20]: 0.637 µM | potency estimated from few doses [12, 20]: 0.801 µM | potency estimated from few doses [13, 20]: 0.785 µM | potency estimated from few doses [14, 20]: 0.367 µM | potency estimated from few doses [15, 20]: 0.652 µM | potency estimated from few doses [8, 20]: 0.62 µM | potency estimated from few doses [16]: 0.0517 µM

O=C1N=C(NCc2cccs2)O/C1=C\c1ccc2ncccc2c1 [RO4624208-000]
potency estimated from few doses ([5]; CATDS: 0.15601694862230001): 0.0538 µM

O=C(O)C(F)(F)F.O=c1[nH]ccc2nc(N[C@@H]3CCNC3)nc(Nc3ccc4c(c3)S(=O)(=O)CC4)c12 [GSK2181306A]
potency estimated from few doses ([1]; compound concentrations: 100 nM and 1000 nM (sheet 'Samples'), CATDS: 8.5928839760778392E-3): 1.43 µM | potency estimated from few doses [17]: 1.06 µM | potency estimated from few doses [18]: 0.364 µM | potency estimated from few doses ([2]; compound concentrations: 100 nM and 1000 nM (sheet 'Samples'), CATDS: 1.37346756795961E-2): 0.378 µM | potency estimated from few doses ([6]; compound concentrations: 100 nM and 1000 nM (sheet 'Samples'), CATDS: 1.0301359054319901E-2): 0.78 µM | potency estimated from few doses ([12]; compound concentrations: 100 nM and 1000 nM (sheet 'Samples'), CATDS: 1.0186150726121701E-2): 0.806 µM | potency estimated from few doses ([7]; CATDS: 1.35004304297044E-2): 0.393 µM | potency estimated from few doses ([13]; compound concentrations: 100 nM and 1000 nM (sheet 'Samples'), CATDS: 2.6170878676828799E-2): 0.109 µM | potency estimated from few doses ([3]; compound concentrations: 100 nM and 1000 nM (sheet 'Samples'), CATDS: 1.40189699777229E-2): 0.361 µM | potency estimated from few doses ([4]; compound concentrations: 100 nM and 1000 nM (sheet 'Samples'), CATDS: 1.3161717541215199E-2): 0.416 µM | potency estimated from few doses ([14]; compound concentrations: 100 nM and 1000 nM (sheet 'Samples'), CATDS: 0.14676588130533899): 0.00785 µM | potency estimated from few doses ([15]; compound concentrations: 100 nM and 1000 nM (sheet 'Samples'), CATDS: 1.26908044815701E-2): 0.453 µM | potency estimated from few doses ([8]; compound concentrations: 100 nM and 1000 nM (sheet 'Samples'), CATDS: 1.2402205913088901E-2): 0.478 µM | potency estimated from few doses [19]: 0.349 µM
